This is an account of results in paper PMC4081100, “A DNA-binding-site landscape and regulatory network analysis for NAC transcription factors in Arabidopsis thaliana”.

Test in all cases: universal protein binding microarray (PBM); transcription factors of Arabidopsis thaliana; high values mean tight binding
One assay has as its target GST-NTL6(1-168) (Arabidopsis thaliana, UniProt Q9SCK6 1-168). The conditions noted are these: protein: recombinant; tags: GST; chain copies: 2; dsDNA, one strand shown. In short, it runs like this: (§1)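 Protein amounts were determined by A280 or anti-GST western blot after glutathione–Sepharose 4B purification of GST-tagged proteins induced in cells, with zinc acetate included for zinc-finger proteins. Duplicate runs at 200 to 500 nM final were done on custom all-10-mer Agilent 4 × 180K arrays made double-stranded by primer extension. The normalised enrichment score (E-score) over gapped and ungapped 8-mers is the measure of binding.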

Another assay addresses T1, GST-ANAC055(1-171) (Arabidopsis thaliana, UniProt Q9LDY8 1-171).
T1 sequence: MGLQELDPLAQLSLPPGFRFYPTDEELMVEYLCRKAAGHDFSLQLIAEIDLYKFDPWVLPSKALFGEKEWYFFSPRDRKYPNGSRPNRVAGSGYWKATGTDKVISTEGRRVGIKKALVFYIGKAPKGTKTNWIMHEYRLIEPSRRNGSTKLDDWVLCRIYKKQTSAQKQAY
The conditions noted are these: protein: recombinant; tags: GST; chain copies: 2; dsDNA, one strand shown. In short, it runs like this:
as §1

The target of another assay is T2, GST-ATAF1 NAC domain (Arabidopsis thaliana, UniProt Q39013 7-158).
T2 sequence: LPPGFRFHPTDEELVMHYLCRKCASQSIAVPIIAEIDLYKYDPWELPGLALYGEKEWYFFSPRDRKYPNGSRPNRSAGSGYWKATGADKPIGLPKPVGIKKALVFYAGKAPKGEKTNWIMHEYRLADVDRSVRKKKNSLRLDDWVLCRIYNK
The conditions noted are these: protein: recombinant; tags: GST; chain copies: 2; dsDNA, one strand shown. In short, it runs like this:
as §1

Assay [1] has as its target T3, GST-ANAC092(1-285) full length (Arabidopsis thaliana, UniProt Q9FKA0 1-285).
T3 sequence: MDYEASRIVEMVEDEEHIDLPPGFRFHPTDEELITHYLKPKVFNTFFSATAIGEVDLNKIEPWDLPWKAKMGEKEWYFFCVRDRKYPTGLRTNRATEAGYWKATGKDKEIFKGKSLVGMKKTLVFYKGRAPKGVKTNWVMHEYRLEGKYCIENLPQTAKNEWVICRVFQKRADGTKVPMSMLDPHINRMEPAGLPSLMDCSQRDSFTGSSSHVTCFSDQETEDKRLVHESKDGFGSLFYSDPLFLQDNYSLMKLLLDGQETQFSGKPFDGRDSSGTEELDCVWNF
The conditions noted are these: protein: recombinant; tags: GST; chain copies: 2; dsDNA, one strand shown. The procedure, abridged:
as §1

A further assay concerns the target T4, GST-NST2(1-184) (Arabidopsis thaliana, UniProt Q9M274 1-184).
T4 sequence: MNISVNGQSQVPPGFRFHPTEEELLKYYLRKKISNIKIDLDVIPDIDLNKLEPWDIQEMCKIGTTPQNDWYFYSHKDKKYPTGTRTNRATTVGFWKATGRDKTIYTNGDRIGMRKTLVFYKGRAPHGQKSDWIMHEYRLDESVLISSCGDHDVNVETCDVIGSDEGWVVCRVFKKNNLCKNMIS
Particulars: protein: recombinant; tags: GST; chain copies: 2; dsDNA, one strand shown. In short, it runs like this:
as §1

A further assay concerns the target T5, GST-NTL8 NAC domain (Arabidopsis thaliana, UniProt Q9XIN7 14-156).
T5 sequence: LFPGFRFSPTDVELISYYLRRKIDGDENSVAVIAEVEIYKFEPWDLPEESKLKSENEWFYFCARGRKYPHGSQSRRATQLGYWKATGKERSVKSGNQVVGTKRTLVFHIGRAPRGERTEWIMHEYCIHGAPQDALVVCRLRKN
The conditions noted are these: protein: recombinant; tags: GST; chain copies: 2; dsDNA, one strand shown. The procedure, abridged:
as §1

A further assay addresses T6, GST-SND1(1-203) (Arabidopsis thaliana, UniProt Q9LPI7 1-203).
T6 sequence: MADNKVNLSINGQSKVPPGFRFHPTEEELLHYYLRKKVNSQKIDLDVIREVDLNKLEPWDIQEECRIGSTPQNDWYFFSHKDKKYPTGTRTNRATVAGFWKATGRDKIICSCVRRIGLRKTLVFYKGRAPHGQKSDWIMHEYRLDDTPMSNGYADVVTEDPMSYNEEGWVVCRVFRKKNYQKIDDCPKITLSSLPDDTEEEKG
Particulars: protein: recombinant; tags: GST; chain copies: 2; dsDNA, one strand shown. In short, it runs like this: as §1

The next assay deals with T7, GST-VND7 NAC domain (Arabidopsis thaliana, UniProt Q9C8W9 9-158).
T7 sequence: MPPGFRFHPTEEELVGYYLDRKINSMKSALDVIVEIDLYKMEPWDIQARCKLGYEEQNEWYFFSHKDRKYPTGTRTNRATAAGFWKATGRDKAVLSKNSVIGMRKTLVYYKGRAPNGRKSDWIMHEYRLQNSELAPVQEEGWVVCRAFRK
The conditions noted are these: protein: recombinant; tags: GST; chain copies: 2; dsDNA, one strand shown. In short, it runs like this:
as §1

The target in another assay is GST-WRKY1(266-371) (Arabidopsis thaliana, UniProt Q9SI37 266-371). The conditions noted are these: protein: recombinant; tags: GST; dsDNA, one strand shown. In short, it runs like this: as §1
Sequence of GST-WRKY1(266-371) (Q9SI37 266-371): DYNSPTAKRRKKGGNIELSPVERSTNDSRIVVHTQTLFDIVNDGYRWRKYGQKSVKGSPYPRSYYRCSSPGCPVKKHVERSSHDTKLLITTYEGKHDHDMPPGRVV
In a further assay the target is T8, GST-NAP(1-166) (Arabidopsis thaliana, UniProt O49255 1-166).
T8 sequence: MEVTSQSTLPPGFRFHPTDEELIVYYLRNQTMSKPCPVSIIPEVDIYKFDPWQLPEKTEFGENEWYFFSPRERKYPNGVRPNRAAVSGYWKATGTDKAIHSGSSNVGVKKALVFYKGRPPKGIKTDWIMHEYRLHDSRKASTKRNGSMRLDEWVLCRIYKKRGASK
The conditions noted are these: protein: recombinant; tags: GST; chain copies: 2; dsDNA, one strand shown. The procedure, abridged:
as §1

Another assay addresses T9, GST-ANAC092(1-176) (Arabidopsis thaliana, UniProt Q9FKA0 1-176).
T9 sequence: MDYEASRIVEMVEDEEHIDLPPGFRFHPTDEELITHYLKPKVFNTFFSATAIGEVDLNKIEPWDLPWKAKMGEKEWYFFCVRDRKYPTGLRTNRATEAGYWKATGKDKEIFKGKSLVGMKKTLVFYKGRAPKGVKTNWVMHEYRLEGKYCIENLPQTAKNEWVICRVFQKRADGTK
Particulars: protein: recombinant; tags: GST; chain copies: 2; dsDNA, one strand shown. The procedure, abridged: as §1

The target of another assay is T10, GST-ANAC019 NAC domain (Arabidopsis thaliana, UniProt Q9C932 14-162).
T10 sequence: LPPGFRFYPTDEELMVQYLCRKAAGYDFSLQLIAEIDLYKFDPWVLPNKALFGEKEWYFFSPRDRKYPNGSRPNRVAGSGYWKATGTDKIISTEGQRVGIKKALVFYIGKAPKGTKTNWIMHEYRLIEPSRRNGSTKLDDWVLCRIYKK
Particulars: protein: recombinant; tags: GST; chain copies: 2; dsDNA, one strand shown. In short, it runs like this:
as §1

The next assay concerns the target T11, GST-VND3 NAC domain (Arabidopsis thaliana, UniProt Q9FH59 12-162).
T11 sequence: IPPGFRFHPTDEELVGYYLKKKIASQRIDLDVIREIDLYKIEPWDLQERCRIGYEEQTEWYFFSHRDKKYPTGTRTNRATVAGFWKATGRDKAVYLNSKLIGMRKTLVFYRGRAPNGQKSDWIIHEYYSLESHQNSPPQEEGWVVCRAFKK
Particulars: protein: recombinant; tags: GST; chain copies: 2; dsDNA, one strand shown. In short, it runs like this:
as §1

Sequence of GST-NTL6(1-168) (Q9SCK6 1-168): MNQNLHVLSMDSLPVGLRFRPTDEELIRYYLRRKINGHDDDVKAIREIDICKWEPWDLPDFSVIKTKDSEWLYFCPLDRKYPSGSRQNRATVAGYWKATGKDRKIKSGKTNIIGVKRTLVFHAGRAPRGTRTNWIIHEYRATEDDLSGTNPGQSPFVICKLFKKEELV

As for ACTTTCCT, the binding signal stood at 0.292 E-score with GST-NTL6(1-168); 0.171 E-score in the assay with GST-ANAC055(1-171); 0.0923 E-score with GST-ATAF1 NAC domain; 0.0813 E-score in assay [1]; 0.144 E-score in the assay with GST-NST2(1-184); 0.4 E-score in the assay with GST-NTL8 NAC domain. For the same sequence, the binding signal with GST-SND1(1-203) amounted to 0.145 E-score; in the assay with GST-VND7 NAC domain, 0.121 E-score; with GST-WRKY1(266-371) it was 0.171 E-score.

In the case of AAGTCATC, the binding signal with GST-NTL6(1-168) amounted to 0.233 E-score; in the assay with GST-ANAC055(1-171), 0.0818 E-score; in [1], 0.213 E-score; with GST-NAP(1-166) it was 0.0606 E-score; with GST-NST2(1-184), 0.089 E-score; with GST-NTL8 NAC domain, 0.0978 E-score. Moreover, the figures for the binding signal in the assay with GST-SND1(1-203), with GST-VND7 NAC domain and with GST-WRKY1(266-371) were 0.242 E-score, 0.11 E-score and 0.406 E-score, respectively.

In the case of AGGGAAAC, the binding signal in the assay with GST-ANAC092(1-176) was determined as 0.0845 E-score; with GST-NTL6(1-168) it was 0.115 E-score; in the assay with GST-ANAC019 NAC domain, 0.0754 E-score; with GST-ATAF1 NAC domain, 0.0887 E-score; in assay [1], 0.071 E-score; with GST-NAP(1-166), 0.14 E-score. Moreover, the binding signal was found to be 0.482 E-score with GST-NTL8 NAC domain, 0.0839 E-score in the assay with GST-SND1(1-203) and 0.0608 E-score with GST-VND3 NAC domain.

For TGAAGTCA, the binding signal with GST-NTL6(1-168) turned out to be 0.229 E-score; in [1], 0.133 E-score; in the assay with GST-NST2(1-184) it was 0.0789 E-score; with GST-NTL8 NAC domain it was 0.165 E-score; with GST-SND1(1-203) it was 0.196 E-score; with GST-VND3 NAC domain, 0.0873 E-score. In the assay with GST-WRKY1(266-371), the binding signal stood at 0.426 E-score.

Turning to TGAAGCAA, the binding signal with GST-ANAC092(1-176) was 0.232 E-score; in the assay with GST-NTL6(1-168), 0.389 E-score; in the assay with GST-ANAC019 NAC domain, 0.0575 E-score; in assay [1], 0.32 E-score; with GST-NST2(1-184), 0.314 E-score; with GST-NTL8 NAC domain it was 0.422 E-score. Further, the binding signal amounted to 0.447 E-score with GST-SND1(1-203) and 0.187 E-score with GST-VND7 NAC domain.

In the case of ATCGCGTA, the binding signal with GST-ANAC092(1-176) came out at 0.261 E-score; in the assay with GST-ATAF1 NAC domain, 0.165 E-score; in assay [1], 0.404 E-score; with GST-NAP(1-166), 0.149 E-score; in the assay with GST-NST2(1-184) it was 0.211 E-score; in the assay with GST-SND1(1-203) it was 0.442 E-score. Further, the binding signal with GST-VND7 NAC domain is 0.104 E-score.

AGGGTAAA: the binding signal came out at 0.1 E-score with GST-ANAC092(1-176); 0.0852 E-score with GST-NTL6(1-168); 0.0614 E-score with GST-ANAC055(1-171); 0.0699 E-score in [1]; 0.0883 E-score in the assay with GST-NAP(1-166); 0.14 E-score with GST-NST2(1-184). The binding signal in the assay with GST-NTL8 NAC domain worked out at 0.429 E-score; with GST-SND1(1-203), 0.153 E-score; with GST-VND7 NAC domain it was 0.108 E-score.
